# Experimental data as given in PubChem BioAssay AID1508602 (The Scripps Research Institute Molecular Screening Center, 2020).
# Out of some 650,000 compounds screened, about 6,800 (1%) were called active. This is one part of a sample in which actives are shown more often than they occur. No stated cut-off is given here; in the data, active means activation above about 4.9%; inactive means the rest.
# Target: G-protein coupled receptor 151 (Homo sapiens) (UniProt Q8TDV0)
# Experiment: activates the human receptor GPR151, primary screen, cell-based, PathHunter beta-arrestin, luminescence (AID 1508602);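 further: 0% = median of compound wells and 100% = cells with positive control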
# Conditions: PathHunter beta-arrestin GPR151 cells, at 11.2 µM, active compounds read high
# G-protein coupled receptor 151 (Homo sapiens), sequence (Q8TDV0 whole entry, looked up): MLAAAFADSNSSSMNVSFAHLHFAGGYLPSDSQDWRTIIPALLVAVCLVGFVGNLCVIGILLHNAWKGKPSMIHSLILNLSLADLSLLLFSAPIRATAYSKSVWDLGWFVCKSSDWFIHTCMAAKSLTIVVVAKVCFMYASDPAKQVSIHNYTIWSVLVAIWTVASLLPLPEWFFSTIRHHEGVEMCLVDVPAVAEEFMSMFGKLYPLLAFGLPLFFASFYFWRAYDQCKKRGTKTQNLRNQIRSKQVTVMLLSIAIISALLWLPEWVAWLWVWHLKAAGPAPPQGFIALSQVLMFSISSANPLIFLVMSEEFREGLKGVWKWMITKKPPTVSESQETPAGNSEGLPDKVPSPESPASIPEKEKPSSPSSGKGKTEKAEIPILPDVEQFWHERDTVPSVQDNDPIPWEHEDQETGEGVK
row,Compound,activation
1,COc1ccc(/C=C(\C#N)C(=O)Nc2ccc(F)cc2)c(OC)c1,6.94% (active)
2,COP(=O)(OC)C(OC(=O)NC(=O)C(Cl)(Cl)Cl)c1ccccc1 (stereo not given),0.583% (inactive)
3,Cc1ccccc1CC1(CO)CCCN(Cc2ccncc2)C1 (stereo not given),5.32% (active)
4,COc1ccc(S(=O)(=O)N(C)CC(=O)NCc2ccccn2)cc1C,2.7% (inactive)
5,Cc1ccc(N2C(=O)CC(NCCN3CCOCC3)C2=O)cc1 (stereo not given),14% (active)
6,Cc1ccccc1C(=O)NCc1nc(-c2ccc(Cl)cc2)no1,6.7% (active)
7,Cn1ncc2c(Nc3cccc(S(=O)(=O)Nc4cccc(C(F)(F)F)c4)c3)ncnc21,-0.0154% (inactive)
8,CN(CC(=O)Nc1cccc(F)c1)C(=O)C1CCCCC1,-0.0765% (inactive)
9,CC(C)n1c(=O)[nH]c2c(C(N)=O)nc(-c3ccc(-c4ccccc4)cc3)nc21,5.61% (active)
10,COc1ccc(C2=NN(C(=O)c3ccccc3Cl)C(c3cccc(OC)c3OC)C2)cc1OC (stereo not given),-0.321% (inactive)
11,Cc1cc(NC(=O)CSc2nc(=O)cc(N)n2-c2ccc(F)cc2)no1,-0.189% (inactive)
12,COCCOC(=O)C1=C(N)OC2=C(C(=O)CC(C)(C)C2)C1c1ccc(F)c(F)c1 (stereo not given),0.277% (inactive)
13,COc1ccc(-c2coc3cc(OC4OC(COC5OC(C)C(O)C(O)C5O)C(O)C(O)C4O)cc(O)c3c2=O)cc1 (stereo not given),-0.0364% (inactive)
14,O=C(Cn1c(NCCO)nc2ccccc21)c1ccc(Cl)cc1Cl,7.58% (active)
15,CCNc1nc(NC(C)C)nc(OCCOC(=O)c2ccccc2)n1,1.89% (inactive)
16,N#Cc1cccc(S(=O)(=O)Nc2cccc(Br)c2)c1,0.99% (inactive)
17,CC(=O)Nc1nc(C(=O)Nc2nc(-c3sc(C)nc3C)cs2)cs1,5.72% (active)
18,COc1ccc2c(c1)C=C(CN1CCN(CC3CCCCC3)C(CCO)C1)CO2 (stereo not given),5.13% (active)
19,O=C(Nc1ccc2cn[nH]c2c1)c1ccc(F)cc1F,-2.11% (inactive)
20,CCC(C)NC(=O)c1sc2nc(C)nc(N3CCCCC3)c2c1C (stereo not given),2.24% (inactive)
21,Cc1cc(C(=O)N2CCOCC2)c2ccccc2n1,-0.327% (inactive)
22,CCOC(=O)c1cc2cc(-c3c(C(=O)OCC)oc4cc(O)cc(O)c4c3=O)ccc2o1,0.272% (inactive)
23,NC(=O)CN(c1ccccc1)S(=O)(=O)c1ccccc1[N+](=O)[O-],0.204% (inactive)

row,Compound,activation
1,Cc1ccc(NC(=O)CSc2nnc(-c3ccc(O)cc3)n2C)cc1N,-0.276% (inactive)
2,C#CCOc1ccc(Br)cc1/C=C1\NC(=S)N(C)C1=O,5.86% (active)
3,COc1ccc(NC(=O)CCC(=O)N/N=C/c2ccccc2Cl)cc1,0.396% (inactive)
4,CCOc1ccc(/C=C2N=C(/C=C/c3cccc(Cl)c3Cl)OC\2=O)cc1,6.64% (active)
5,CCOc1cc2c(cc1OCC)C(c1ccc3ccccc3c1)NCC2 (stereo not given),5.53% (active)
6,COc1cc(Cl)c(C)cc1NC(=O)Cn1cnc2sc(C)c(C)c2c1=O,0.0902% (inactive)
7,c1ccc(CNc2nc(Nc3ccc(N4CCOCC4)cc3)nc3c2ncn3-c2ccccc2)cc1,1.12% (inactive)
8,Cc1ccc2[nH]c3c(=O)n(CC(=O)NCCC4=CCCCC4)cnc3c2c1,0.423% (inactive)
9,COCc1cc(C)c(C#N)c(N(C)C)n1,0.894% (inactive)
10,Cc1cccc(NC(=S)N(CCCN2CCCC(C)C2)Cc2cccs2)c1 (stereo not given),2.67% (inactive)
11,COc1cc(-c2cc(-c3ccccc3)nc3sc(C(=O)O)c(N)c23)cc(OC)c1OC,0.0436% (inactive)
12,COc1cccc(/C=C(/C#N)C(=O)Nc2ccc(F)cc2)c1O,0.228% (inactive)
13,CC(C)(C)c1ccc(OCCCCNCCO)cc1,0.146% (inactive)
14,OCCNc1ncnc2nc(-c3ccccc3)[nH]c12,0.187% (inactive)
15,O=C(NCCc1ccc(O)cc1)c1cccc(Nc2ccncn2)n1,-1.69% (inactive)
16,O=C(CCn1cnc2c(cnn2-c2ccc(F)cc2)c1=O)NCCC1=CCCCC1,7.05% (active)
17,CCOC(=O)N1CCC(NC(=O)c2ccc(N3CC4CC(C3)c3cccc(=O)n3C4)c(NC(=O)c3ccc(OC)cc3)c2)CC1 (stereo not given),-1.15% (inactive)
18,Cc1ccc(Nc2cc(C)nc3nncn23)cc1,-0.458% (inactive)
19,CC(O)CNc1ncnc2c1c(-c1ccccc1)cn2-c1ccc(Cl)cc1 (stereo not given),-0.64% (inactive)
20,COc1cc(C=O)ccc1OCc1ccc(Br)cc1,-0.687% (inactive)
21,COc1c(Cl)ccc(Cl)c1C(=O)Nc1cc(C)cc(C)c1,0.289% (inactive)
22,COc1ccccc1NC(=O)Nc1ccnn1C1CCN(C(=O)CCc2ccccc2)CC1,0.323% (inactive)
23,COC(=O)c1ccc(-c2cnc3ccc(NCCCO)nn23)cc1,0.0841% (inactive)

row,Compound,activation
1,O=C(CSc1ccc(F)cc1)Nc1ccccc1-c1nc2ccccc2s1,-0.819% (inactive)
2,CCN(CC)S(=O)(=O)c1ccc(N2CCCC2)c(NC(=O)c2ccc([N+](=O)[O-])o2)c1,5.27% (active)
3,COc1ccc(OC)c(S(=O)(=O)Oc2ccc(Cl)c3cccnc23)c1,12.1% (active)
4,O=C1c2ccccc2C(=O)C1(Nc1ccc(-c2ccccc2)cc1)c1ccccc1,0.902% (inactive)
5,Cc1ccc(C(=O)NCC(=O)OCC(=O)Nc2cccc(Cl)c2)s1,0.82% (inactive)
6,COc1ccc([N+](=O)[O-])cc1/C=C1\C(=O)NC(=O)N(c2ccc(Br)cc2)C1=O,2.28% (inactive)
7,O=[N+]([O-])c1ccc(Oc2ccc(Cl)c3cccnc23)c(Cl)c1,0.725% (inactive)
8,CC1=NOC(=O)/C1=C/c1ccc(-c2cc(C)c(C)cc2[N+](=O)[O-])o1,0.0267% (inactive)
9,FC(F)(F)c1cccc(CNc2ncnc3nc(N4CCOCC4)[nH]c23)c1,1.38% (inactive)
10,COc1ccc2c(=O)c(C(=O)O)c[nH]c2c1,-1.56% (inactive)
11,COc1ccc(C(=O)c2snc(Nc3ccccc3)c2N)cc1,0.834% (inactive)
12,COc1ccc(NC(=S)N2CCN(S(=O)(=O)c3ccc(F)cc3)CC2)c(OC)c1,8.74% (active)
13,COc1ccccc1/C=C(/C#N)c1nc2ccccc2[nH]1,-0.79% (inactive)
14,COc1cc2c(cc1/C=C(\C#N)c1nc3ccccc3[nH]1)OCO2,0.566% (inactive)
15,O=C(CN1CCOCC1)Nc1ncc(Cc2cc(Cl)cc(Cl)c2)s1,-0.516% (inactive)
16,O=C(c1ccccc1)N1CCN(C2CC(=O)N(c3cc(Cl)cc(Cl)c3)C2=O)CC1 (stereo not given),-0.358% (inactive)
17,O=C(CSc1ccc(F)cc1)Nc1nccs1,-0.169% (inactive)
18,Cc1ccc(Cn2c(C)c3cnn(CC(=O)N4CCCC4)c(=O)c3c2C)cc1,-0.279% (inactive)
19,CCOC(=O)c1c(NC(=O)Cc2ccc([N+](=O)[O-])cc2)sc(C)c1C,-0.865% (inactive)
20,COc1cccc(/C=N/NC(=O)CC23CC4CC(CC(C4)C2)C3)c1O,0.719% (inactive)
21,COc1ccc(NC(=O)/C(C#N)=C/c2ccccc2[N+](=O)[O-])cc1,0.536% (inactive)
22,COc1cc(CN(C(=O)c2cncs2)C2CCCC2)cc(OC)c1OCC1CCCO1 (stereo not given),-1.02% (inactive)
23,Cc1cccc(CN2CCC(n3nccc3NC(=O)C(C)(C)C)CC2)c1,-0.39% (inactive)

row,Compound,activation
1,CCCCN(C)CCCNC(=O)C1CCN(c2nc3ccc(OC)cc3s2)CC1,-1.77% (inactive)
2,CCC1C(=O)NCCN1Cc1ccc2c(c1)CN(Cc1c[nH]c3ccccc13)CCO2 (stereo not given),5.37% (active)
3,Cc1cccc(-n2nc3c(c2NC(=O)CCC2CCCCC2)CS(=O)(=O)C3)c1C,5.19% (active)
4,CC(C)CCn1nnnc1CN1CCN(c2ccccc2F)CC1,-0.0283% (inactive)
5,CC(C)N(CCNC(=O)c1cccc(-c2cccs2)n1)C(C)C,-1.28% (inactive)
6,CCOC(=O)C(=O)NCC1COc2ccccc2O1 (stereo not given),0.866% (inactive)
7,C/C(=N\NC(=O)CCC(=O)N/N=C(\C)c1ccc(Cl)cc1)c1ccc(Cl)cc1,0.378% (inactive)
8,COc1ccc(CCNc2cc(C)nc(Nc3cccc(N(C)C)c3)n2)cc1,8.12% (active)
9,c1ccc(-c2ccccc2OCCCCNCCN2CCOCC2)cc1,0.194% (inactive)
10,NC(=O)c1nc(-c2ccccc2)nc2c1[nH]c(=O)n2-c1ccc(F)cc1,0.0137% (inactive)
11,COc1ccc(-c2c(C)nn3c(NCCN(C)C)cc(C)nc23)cc1,0.306% (inactive)
12,COc1ccc(F)c(CC2(CCC(=O)N(CCO)Cc3ccccc3)CCC(=O)N2)c1 (stereo not given),-0.346% (inactive)
13,N#Cc1ccc(N2CCN(CCCNC(=O)Nc3ccccc3)CC2)cc1,5.03% (active)
14,CCCSc1nnc2c(n1)OC(c1cccc(Br)c1)Nc1ccccc1-2 (stereo not given),-0.594% (inactive)
15,CS(=O)(=O)N(CC(=O)Nc1ccc(F)cc1F)c1cc(Cl)c(Cl)cc1Cl,-0.649% (inactive)
16,O=C1N=C(N2CCN(c3ccc([N+](=O)[O-])cc3)CC2)S/C1=C/c1ccccc1,-0.706% (inactive)
17,O=[N+]([O-])c1ccc(S(=O)(=O)NCCc2ccccc2)cc1,0.345% (inactive)
18,Cc1cc(Oc2ncnc(N)c2[N+](=O)[O-])cc(C(C)C)c1,1.22% (inactive)
19,CSc1ncc(C(=O)NCCc2c[nH]c3ccccc23)c(C)n1,4.98% (active)
20,O=C(Nc1nc2c(ccc3ccccc32)s1)c1cccc(Oc2ccccc2)c1,1.27% (inactive)
21,COc1ccc(C(=O)Cc2cc3ccccc3oc2=O)c(OC)c1,8.65% (active)
